# Screens (PubChem)
# The list is not random: actives were taken first. Their share in the collection is about 10%.
# PLK1 PBD block: qHTS for Inhibitors of PLK1-PDB (polo-like kinase 1 - polo-box domain): Primary Screen; actives 2.8% (n = 360,000); Plk1 PBD binding of FITC phosphopeptide, fluorescence polarization; AID 720504, 2013; Serine/threonine-protein kinase PLK1 (Homo sapiens), P53350; Potency, µM, for the others: max response, negative = inhibition, most hits filed as inhibitors; further: potency means the concentration at half of the fitted maximal effect; series mostly up to about 57 µM; nearly all actives have a fitted effect of over 65% in size
# G9a inh: qHTS Assay for Inhibitors of Histone Lysine Methyltransferase G9a | Histone-lysine N-methyltransferase EHMT2 (Homo sapiens), Q96KQ7 | G9a H3K9 monomethylation, AlphaScreen, 2 h | Potency, µM (titrated, usually from 102 µM), inactives show at the top dose activity, negative = inhibition, most hits filed as inhibitors | actives 8.8% (n = 350,000); further: potency means the concentration at half of the fitted maximal effect; nearly all actives have a fitted effect of over 75% in size
#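 G9a (20 nM) preincubated 15 min RT with compounds, then 500 nM biotinylated H3K9 peptide and 20 uM SAM added; 2 h RT reaction. Monomethyl-H3K9 product detected by AlphaScreen with anti-H3K9me1 antibody, streptavidin donor and anti-rabbit IgG acceptor beads.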
# Mm-Cpn inhibitor: Inhibitors of TCP-1 ring complex (TRiC) of Methanococcus maripaludis (MmCpn): qHTS; purified Mm-Cpn ATPase, ADP Transcreener TR-FRET; AID 504842, 2011; Potency, µM (top dose mostly 76.9 µM), without a hit: at the top dose activity, negative = inhibition, usual class: inhibitors; actives 0.031% (n = 330,000); further: potency means the concentration at half of the fitted maximal effect; nearly all actives have a fitted effect of over 80% in size
#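 Measured: ADP formation by purified Mm-CPN. Conditions: 25 nM protein, 10 uM ATP, Tris pH 7.4 with Mg2+, K+ and DTT, 37°C for 30 min. Detection: Transcreener HTRF after 30 min at room temperature.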
# Sfp inh: qHTS Assay for Inhibitors of Bacillus subtilis Sfp phosphopantetheinyl transferase (PPTase). Biochemical Sfp PPTase activity, qHTS. Potency, µM, for inactives: largest response in the series, negative = inhibition, usual class: inhibitors. actives 3.5% (n = 310,000). AID 1490, 2009;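 further: the enzyme is Sfp with the accession as filed and its product quenches rhodamine fluorescence; potency means the concentration at half of the fitted maximal effect; 0% = enzyme reaction without inhibitor and -100% = no enzyme wells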
#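 Fluorescence-quenching assay: 15 nM Sfp-PPTase preincubated 15 min at room temperature with compound, then 5 uM rhodamine-CoA and 12.5 uM BHQ-2-labelled YbbR peptide added. Fluorescence (ex 525/em 598 nm) read at start and after 30 min; difference gives rate.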
# VDR inh: Inhibitors of the vitamin D receptor (VDR): qHTS | Vitamin D3 receptor (Homo sapiens), P11473 | VDR-SRC2-3 peptide fluorescence polarization, 2 h | Potency, µM, for the others: max response, negative = inhibition, most hits filed as inhibitors | actives 0.93% (n = 400,000) | AID 504847, 2011; further: potency means the concentration at half of the fitted maximal effect
# Target sequence (P11473 whole entry, looked up): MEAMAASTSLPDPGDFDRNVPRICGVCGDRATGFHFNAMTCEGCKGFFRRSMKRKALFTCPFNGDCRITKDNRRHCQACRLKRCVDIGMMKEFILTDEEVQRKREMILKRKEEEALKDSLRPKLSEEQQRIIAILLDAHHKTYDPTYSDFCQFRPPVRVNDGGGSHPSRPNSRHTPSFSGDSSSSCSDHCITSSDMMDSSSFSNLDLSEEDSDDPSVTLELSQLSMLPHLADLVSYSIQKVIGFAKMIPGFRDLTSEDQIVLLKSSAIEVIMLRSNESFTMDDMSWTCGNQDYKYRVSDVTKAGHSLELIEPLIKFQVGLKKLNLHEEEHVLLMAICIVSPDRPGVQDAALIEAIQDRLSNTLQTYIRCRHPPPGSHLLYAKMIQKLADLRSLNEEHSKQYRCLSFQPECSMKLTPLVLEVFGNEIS
#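 VDR–SRC2-3 interaction, FP format. Cmpds 23 nl via pintool, brief spin, 2 h ambient incubation.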
# CCT chaperon mod: High-Throughput Screening for Modulators of Cytosolic Chaperonin Activity | purified chaperonin ATPase assay, HTRF ADP detection, 30 min | activity change, % (concentration not given with the values), hits read low | actives 0.3% (n = 360,000) | AID 651819, 2012; in the data active means activity change below about -30%
#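 We incubate TRiC, 40 or 20 nM final, with library compounds at 76 uM and 10 uM ATP for 30 min at 37 °C. ADP formed is detected with Transcreener HTRF reagents after 30 min at room temperature.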
# Numbers without * were called inactive; ? = inconclusive; · = not tested or not shown; ! = a repeat was not active; [ ] = remark or other dose. Unless noted, the call rests on the fitted dose curve; in most records, active means well fitted curve in the direction sought with a large enough effect; inconclusive means small, poorly fitted or top-dose-only effect, or another doubt; inactive means no such curve, though single readings can be large; an effect the other way counts as inactive or inconclusive. Unless noted, on the % scale 0 is the no-effect control and ±100 the full control effect.
SMILES,PLK1 PBD block,G9a inh,Mm-Cpn inhibitor,Sfp inh,VDR inh,CCT chaperon mod
CCCCCCCCCC(=O)O[C@H]1CC[C@H]2[C@@H]3CCC4=CC(=O)CC[C@]4(C)[C@H]3CC[C@]12C,·,30%[59 µM],·,-23%,0%,·
Cc1nc2cc(C(F)(F)F)ccc2n1C1CCN(Cc2nnnn2Cc2cccs2)CC1,-7%,-44%[12.7 µM],-6%,5%,10%,2
COC(=O)[C@H]1[C@H]2C[C@@H]3c4[nH]c5cc(OC)ccc5c4CCN3C[C@H]2C[C@@H](OC(=O)/C=C/c2cc(OC)c(OC)c(OC)c2)[C@@H]1OC,7%,8.9µM*,-22%,·,36%,-4
CCCc1nc(SC)ncc1C(=O)Nc1ccc(Cl)cc1C(=O)c1ccccc1,·,1%[59 µM],·,·,10%,·
C[C@]12CCC(=O)C=C1CCc1ccc(O)cc12,·,·,·,0%,5%,·
N=C(N)c1ccc(CS(=O)(=O)F)cc1,·,-85%[59 µM],·,·,-1%,·
Nc1nnc(Sc2ncccc2[N+](=O)[O-])s1,9.5µM*,0%,-2%,-2%,-23%,-5
CN(C(=O)Cc1ccc(Cl)c(Cl)c1)C(CN1CCCC1)c1cccc(N=C=S)c1 (configuration not stated),·,18µM*,·,45µM*,-5%,·
Cc1cc(N2CCNCC2)nc2ccccc12,27µM*,?,1%,4%,-12%,0
O=c1[nH]c(=O)n(C2CCCCC2)c(O)c1C1NCCc2ccccc21 (configuration not stated),0%,?,2%,35µM*,?,-1
Cc1ccc(N)c(C(=O)c2ccc(Br)cc2)c1,-10%,16µM*,0%,0%,-5%,-2
CCOc1ccc(NS(=O)(=O)c2ccc(Cl)c(N=Nc3c(O)[nH]c(=S)[nH]c3=O)c2)cc1Br,?,·,·,·,·,0
C[C@]12CCC3C(CC[C@]4(O)CC(O)CC[C@@]34C=O)[C@]1(O)CCC2C1=CC(=O)OC1 (some centres not stated),·,-34%[2.33 µM],·,19%,8%,·
CCOC(OCC)P(=O)(O)CCCN,·,35%[59 µM],·,20%,-5%,·
C[C@@H]1C[C@@H]2[C@H]([C@H]3C=C(COC(=O)c4ccccc4)[C@@H](O)[C@]4(O)[C@@H](O)C(OC(=O)c5ccccc5)=C[C@@]14C3=O)C2(C)C,·,·,·,10%,-5%,·
COc1ccc(C(=O)CN2CCCCC2)cc1,-9%,?,1%,11%,7%,1
COc1ccc2c(c[n+](C)c3c4cc5c(cc4ccc23)OCO5)c1OC,·,17µM*,·,50µM*,28µM*,·
Cc1cc(/C=C2\C(=O)NC(=O)N(c3ccc(F)cc3)C2=O)c(C)n1-c1ccc(C(=O)O)cc1,?,·,-2%,-27%,-5%,2
CN(C)CCNC(=O)c1cccn(Cc2cccc(C(F)(F)F)c2)c1=O,19µM*,?,-2%,22%,?,-1
CN1CCN(/N=C/c2c(O)n(C)c(=O)n(C)c2=O)CC1,-5%,28µM*,-1%,-12%,-5%,1
Cc1cccc(N=Nc2ccc(N(C)C)cc2)c1,1%,8.9µM*,0%,-6%,0%,0
